Only some compounds are listed: those with a hit (about 2.7% of all), similar ones and a draw of the others.
F508del corr = correctors of CFTR F508del function in bronchial epithelial cells. AID 720511. CFBE cells, YFP halide quenching; stimulated with forskolin plus potentiator P3; % fluorescence drop versus neutral controls. activity (quench increase), % at 7.58 µM. hit rate 0.36% among 350,000;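 active means mean added fluorescence quench of at least 8% versus neutral control, with both replicates also reaching 8%; inconclusive means only one of the mean or replicate conditions met; inactive means mean below 8% and not both replicates reaching 8%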;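 further: cells transiently co-express mutant CFTR-F508del with the halide-sensitive YFP; corrector assay measuring rescue of mutant channel to the surface after 24 h compound exposure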
GSIS activator = primary screen for activators of insulin secretion dependent on glucose, INS-1E cells, GLuc reporter luminescence | INS-1E GLuc reporter insulin secretion, 2-3 h | activation, % at 16.6 µM | hit rate 0.61% among 370,000 | AID 743287;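 active means lowest replicate activation of at least 40%, so every replicate reaches that level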
EWS-Fli inh = inhibitors of EWS/Fli oncoprotein transcriptional activity; A673 NR0B1-luciferase reporter, viability-normalised; inhibition, % at 12.6 µM; hit rate 0.67% among 350,000; AID 651661;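 active means mean inhibition of at least 50% after viability correction, with every replicate also passing that limit; inconclusive means mean reaches 50% but only one of two replicates passes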;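 further: firefly luciferase signal divided by Alamar Blue viability fluorescence both relative to DMSO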
Env fusion inh = inhibitors of HIV Env-mediated cell fusion | inhibition, % at 12.3 µM | hit rate 1.1% among 360,000 | HeLa-JRFL Env/CEM21 cell fusion, luciferase;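 active means mean replicate inhibition score of at least 50 and every replicate individually at or above 50; inconclusive means only one of the two criteria met; inactive means mean below 50 and not all replicates reaching 50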
PAX8 inh HTS = lowers PAX8-driven luciferase in RMG-I cells. RMG-I TPO-luciferase reporter, SteadyGlo, 24 h. inhibition, % at 12.6 µM. hit rate 1.2% among 360,000. AID 652154;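 active means mean replicate inhibition at least 60% with every replicate also reaching 60%; inconclusive means only one of the two criteria is met; inactive means mean below 60% and not all replicates reaching 60%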;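 further: luciferase light reporting Pax8 driven TPO promoter activity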
PGC1a acetyl inh = lowers PGC1a acetylation signal in U2OS cells; hit rate 0.17% among 350,000; inhibition, % at 15.6 µM; AlphaScreen anti-acetyl-lysine; with virally co-expressed GCN5 acetyltransferase;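 active means every replicate shows inhibition of at least 40%; inconclusive means mean inhibition at least 40% but some replicate below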
Hits are given with their value; ! = not active in a repeat; [ ] = dose if it differs, or a comment.

How did CC(C)NC(=O)N(C)C[C@H]1OCc2ccccc2-c2ccccc2C(=O)N([C@@H](C)CO)C[C@@H]1C do in these assays?
F508del corr: inactive; GSIS activator: inactive; EWS-Fli inh: inactive; PGC1a acetyl inh: inactive

How did CCC(=O)N[C@@H]1CC[C@H](CCn2cc(C3CC3)nn2)O[C@@H]1CO do in these assays?
F508del corr: inactive; GSIS activator: inactive; EWS-Fli inh: inactive; Env fusion inh: inactive; PAX8 inh HTS: inactive; PGC1a acetyl inh: inactive

How did O=C(C[C@H]1C[C@H]2c3cc(NS(=O)(=O)c4ccc(F)cc4)ccc3O[C@H]2[C@@H](CO)O1)NCc1ccccc1F do in these assays?
F508del corr: inactive; GSIS activator: inactive; EWS-Fli inh: inactive; Env fusion inh: 83.3[16.7 µM]; PAX8 inh HTS: inactive; PGC1a acetyl inh: inactive

What do the screens show for `Cc1noc(C)c1S(=O)(=O)N(C)C[C@H]1Oc2ccc(NC(=O)Nc3ccc(F)cc3)cc2CC(=O)N([C@@H](C)CO)C[C@H]1C`?
F508del corr: inactive; GSIS activator: inactive; EWS-Fli inh: inactive; Env fusion inh: inactive; PAX8 inh HTS: inactive; PGC1a acetyl inh: inactive

How did Cc1cccc(Nc2nc(N)nc(CCl)n2)c1 do in these assays?
F508del corr: inactive; GSIS activator: inactive; EWS-Fli inh: inactive; Env fusion inh: inactive; PAX8 inh HTS: 90; PGC1a acetyl inh: inactive

What do the screens show for `COc1ccccc1NC(=O)N1C[C@@H]2N[C@H](C1)C2c1ccc(-c2cccc(C#N)c2)cc1` (stereo not given in full)?
F508del corr: inactive; GSIS activator: inactive; EWS-Fli inh: 53!; PAX8 inh HTS: inactive; PGC1a acetyl inh: inactive

Results for COc1ccccc1N1CC(C(=O)Nc2ccc(S(=O)(=O)N3CCCC3)cc2)CC1=O (stereo not given) ?
F508del corr: 9.6; EWS-Fli inh: inactive; Env fusion inh: inactive; PAX8 inh HTS: inactive; PGC1a acetyl inh: inactive

Results for N#C[C@@H]1[C@H](c2ccc(C#CC3CCCCC3)cc2)[C@H](CO)N1S(=O)(=O)c1ccccc1 ?
F508del corr: inactive; GSIS activator: inactive; EWS-Fli inh: inactive; Env fusion inh: inactive; PAX8 inh HTS: 84; PGC1a acetyl inh: inactive

What do the screens show for `CN(C)CCCNc1ccc(-c2cc(Nc3cccc(Cl)c3)ncn2)cn1`?
F508del corr: inactive; EWS-Fli inh: inactive; Env fusion inh: inactive; PAX8 inh HTS: inactive; PGC1a acetyl inh: inactive

How did CC(C)Nc1nc(Nc2ccc(C#N)cc2)c2sccc2n1 do in these assays?
F508del corr: 8.1; GSIS activator: inactive; EWS-Fli inh: inactive; Env fusion inh: inactive; PAX8 inh HTS: inactive

Results for COC(=O)[C@@]1(Sc2ccc(C)cc2)CC(=O)N(c2ccccc2)[C@@H]1c1ccccc1 ?
F508del corr: inactive; GSIS activator: inactive; EWS-Fli inh: inactive; Env fusion inh: inactive; PAX8 inh HTS: 65

Results for COc1ccccc1NC(=O)c1ccc(NC(=O)c2nc3nccc(C)n3n2)cc1 ?
F508del corr: inactive; GSIS activator: inactive; EWS-Fli inh: inactive; PAX8 inh HTS: inactive

What do the screens show for `CC(C)c1ccc(NS(=O)(=O)c2ccc3c(c2)NC(=O)CO3)cc1`?
F508del corr: inactive; GSIS activator: inactive; Env fusion inh: inactive; PAX8 inh HTS: inactive; PGC1a acetyl inh: inactive

Results for O=C(c1ccccc1)N1CCN(c2ncnc3sc4c(c23)CCC4)CC1 ?
Env fusion inh: 87; PAX8 inh HTS: inactive; PGC1a acetyl inh: inactive

Results for CC(C)c1ccc(C2C3=C(COC3=O)Nc3cc4c(cc32)OCO4)cc1 (stereo not given) ?
F508del corr: inactive; GSIS activator: inactive; EWS-Fli inh: inactive; Env fusion inh: inactive; PAX8 inh HTS: 79; PGC1a acetyl inh: inactive

What do the screens show for `COc1ccccc1-c1ccc2n(c1=O)C[C@H]1[C@H](CO)[C@@H](C(=O)N3CCCCC3)N(C)[C@@H]21`?
GSIS activator: inactive; EWS-Fli inh: inactive; Env fusion inh: inactive

Results for COc1ccc(N2CCN(c3oc(COc4ccc(Cl)cc4)nc3C#N)CC2)cc1 ?
PGC1a acetyl inh: inactive

Results for COc1ccc(OC)c(NC(=O)c2cc(-c3cc(Cl)ccc3O)n[nH]2)c1 ?
Env fusion inh: 55.2; PAX8 inh HTS: inactive; PGC1a acetyl inh: inactive

What do the screens show for `COc1ccc2c(c1)CCc1c(C(=O)Nc3ccc(OC)c(OC)c3)noc1-2`?
Env fusion inh: inactive

Results for O=C(CN1CCCC1)N/N=C/c1c(O)ccc2ccccc12 ?
F508del corr: 10.0; GSIS activator: inactive; EWS-Fli inh: inactive; Env fusion inh: inactive; PAX8 inh HTS: inactive; PGC1a acetyl inh: inactive

How did COc1ccc(-c2cn(CC[C@H]3CC[C@@H](NC(=O)Cc4ccccn4)[C@@H](CO)O3)nn2)cc1 do in these assays?
F508del corr: inactive; GSIS activator: inactive; EWS-Fli inh: inactive; Env fusion inh: inactive; PAX8 inh HTS: 87.7; PGC1a acetyl inh: inactive

Results for Cc1ccc(O)c(C2=NOC(O)(C(F)(F)F)C2)c1 (stereo not given) ?
GSIS activator: 52.1; PGC1a acetyl inh: inactive

Results for COc1cccc(CN2CC3(C2)CN(C(=O)C2CC2)[C@H](CO)c2c3c3ccc(OC)cc3n2C)c1 ?
F508del corr: inactive; GSIS activator: inactive; EWS-Fli inh: inactive; PGC1a acetyl inh: inactive

How did COC(=O)C[C@H]1C[C@H]2c3cc(NC(=O)CC4CC4)ccc3O[C@H]2[C@@H](CO)O1 do in these assays?
F508del corr: inactive; GSIS activator: inactive; EWS-Fli inh: inactive; Env fusion inh: inactive; PAX8 inh HTS: inactive; PGC1a acetyl inh: inactive

What do the screens show for `CCOc1ccc(N2CC(C(=O)Nc3ccc(S(=O)(=O)N4CCCCC4)cc3)CC2=O)cc1` (stereo not given)?
F508del corr: inactive; GSIS activator: inactive; EWS-Fli inh: inactive; Env fusion inh: 67; PAX8 inh HTS: inactive

What do the screens show for `CCCNC(=O)N1[C@H](C#N)[C@H](c2ccccc2-c2ccccc2)[C@@H]1CO`?
F508del corr: inactive; GSIS activator: inactive; EWS-Fli inh: inactive; PAX8 inh HTS: inactive; PGC1a acetyl inh: inactive
